These results are taken from PubChem BioAssay AID588511 (Johns Hopkins Ion Channel Center, 2011).

SMILES strings stand for the structures. In all, about 310,000 compounds went through this assay and about 3,600 (1.2%) were called active.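 Rule for the calls: active = ratio plate-corrected score three or more library SD toward inhibition, starting fluorescence score within five deviations; inactive = the rest.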 For the sample, actives were picked, then their nearest neighbours and some compounds at random.

For this assay, the target named is Anoctamin-1 (Mus musculus) (UniProt Q8BHY3). The assay is described as follows: blockers of mouse ANO1 Ca-activated Cl channel – cell-based, HTS, primary screen (AID 588511).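 For normalized B-score (activity score, 25-100; higher = stronger inhibition): score derived from kinetic fluorescence span divided by baseline fluorescence per well.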 Particulars: HEK293 TMEM16A/YFP iodide influx fluorescence, ionomycin; at 10 µM.
Sequence of Anoctamin-1 (Mus musculus) (Q8BHY3 whole entry, looked up): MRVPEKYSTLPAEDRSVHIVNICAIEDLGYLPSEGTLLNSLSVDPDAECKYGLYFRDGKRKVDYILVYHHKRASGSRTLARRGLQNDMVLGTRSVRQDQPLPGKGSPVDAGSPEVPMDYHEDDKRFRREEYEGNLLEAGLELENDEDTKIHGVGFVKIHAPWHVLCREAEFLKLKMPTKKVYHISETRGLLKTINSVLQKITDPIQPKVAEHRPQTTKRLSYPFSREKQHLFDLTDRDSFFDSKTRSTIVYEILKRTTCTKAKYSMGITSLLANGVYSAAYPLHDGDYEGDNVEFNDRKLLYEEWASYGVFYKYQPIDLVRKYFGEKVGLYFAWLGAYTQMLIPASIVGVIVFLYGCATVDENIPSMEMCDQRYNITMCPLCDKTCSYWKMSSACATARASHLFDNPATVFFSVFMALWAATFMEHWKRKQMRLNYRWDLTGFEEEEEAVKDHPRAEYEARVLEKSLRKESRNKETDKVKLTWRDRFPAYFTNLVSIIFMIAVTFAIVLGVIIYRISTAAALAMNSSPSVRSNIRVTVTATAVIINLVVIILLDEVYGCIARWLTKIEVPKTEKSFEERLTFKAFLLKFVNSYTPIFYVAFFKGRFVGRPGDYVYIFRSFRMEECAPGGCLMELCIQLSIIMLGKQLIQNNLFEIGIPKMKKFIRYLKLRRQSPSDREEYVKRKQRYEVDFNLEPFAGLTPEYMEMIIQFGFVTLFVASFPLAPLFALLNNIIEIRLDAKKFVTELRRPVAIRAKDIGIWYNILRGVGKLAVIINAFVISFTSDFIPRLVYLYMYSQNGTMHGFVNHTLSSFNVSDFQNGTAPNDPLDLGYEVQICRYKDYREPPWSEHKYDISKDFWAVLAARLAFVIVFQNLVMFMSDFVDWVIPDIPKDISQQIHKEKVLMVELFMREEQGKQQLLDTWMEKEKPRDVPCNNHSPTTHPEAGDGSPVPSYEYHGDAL
Turning to `CSc1cccc(NC(=S)N(C(C)C)C(C)c2ccccn2)c1` (centres undefined), the normalized B-score (activity score, 25-100; higher = stronger inhibition) is 25 (active).
On to `COc1ccc(-n2c(C)cc(C(=O)CSc3nnc(-c4cccs4)o3)c2C)cc1`, for which the normalized B-score (activity score, 25-100; higher = stronger inhibition) was 100 (active).
`COc1cc(OC)c(S(=O)(=O)Nc2ccccc2C(=O)O)cc1S(=O)(=O)Nc1ccccc1C(=O)O`: the normalized B-score (activity score, 25-100; higher = stronger inhibition) entry is “inactive”.
`O=C(CSc1nnc(-c2cccs2)n1Cc1ccccc1)N1CCc2ccccc2C1`: the normalized B-score (activity score, 25-100; higher = stronger inhibition) result is “inactive”.
For `Cc1ccc(C2C3=C(Nc4[nH]n(-c5ccccc5)c(=O)c42)c2ccccc2C3=O)cc1` (centres undefined), the normalized B-score (activity score, 25-100; higher = stronger inhibition) entry was “inactive”.
For `COc1ccc(Cl)cc1NC(=O)CN(C)C(=O)c1cc2ccccc2cc1OC` the value was “inactive”; for `COc1ccc(NC(=O)CN(C)CC(=O)Nc2cccc(C(F)(F)F)c2)cc1`, “inactive”; for `CC1Cc2ccccc2N1S(=O)(=O)c1ccc(Cl)nc1` (centres undefined), “inactive”.
As for `CC(C)Cn1cnc2c1c(=O)n(CC(=O)NN)c(=O)n2Cc1ccccc1`, the entry is “inactive”.
Turning to `CCOC(=O)c1ccc(NC(=O)c2cccnc2)cc1`, the normalized B-score (activity score, 25-100; higher = stronger inhibition) result is “inactive”.
For `O=C1CC(N2CCN(C(c3ccccc3)c3ccccc3)CC2)C(=O)N1` (centres undefined) the value was “inactive”.
For `Cc1[nH]n(-c2cccc(Cl)c2)c(=O)c1/C=N/n1c(C)nc2ccccc2c1=O` the value was “inactive”.
Consider `c1ccc(Cc2cc[n+](Cc3ccccc3)cc2)cc1`, for which the normalized B-score (activity score, 25-100; higher = stronger inhibition) entry was “inactive”.
For `OCC[C@H]1C[C@@H](O)[C@H](O)[C@@]2(OCCc3ccccc32)O1` the value was “inactive”; for `O=C1NCCn2nc3ccccc3c21`, “inactive”; for `Cc1cc(C)c2c(-n3cccc3)c(C(=O)NNS(=O)(=O)c3ccc(F)cc3)sc2n1`, “inactive”.
On to `CCNC(=O)CSc1nc(-c2ccccc2)cs1`, for which the normalized B-score (activity score, 25-100; higher = stronger inhibition) entry was “inactive”.
In the case of `O=C(Nc1nc2c(F)cc(F)cc2s1)C1COc2ccccc2O1` (centres undefined), the normalized B-score (activity score, 25-100; higher = stronger inhibition) entry was “inactive”.
Regarding `Cc1cccc(-c2nc(CS(=O)CC(=O)NC(C)CCc3ccccc3)c(C)o2)c1` (centres undefined), the normalized B-score (activity score, 25-100; higher = stronger inhibition) result was “inactive”.
For `Cc1ccc(CNC(=O)C2CCCN2C(=O)NCc2ccccc2)cc1` (centres undefined) the value was “inactive”; for `CCOC(=O)c1cccc(NC(=O)CCn2nnc3ccccc32)c1`, 100 (active); for `COc1cc(CNCc2ccc(OC)c3ccccc23)cc(OC)c1OC`, “inactive”.
For the compound `CCCOc1ccccc1C1CC(=O)Nc2cc3c(cc21)OCO3` (centres undefined), the normalized B-score (activity score, 25-100; higher = stronger inhibition) was 25 (active).
As to `CC1(N2CCOCC2)CC2(O)C(=[N+]1[O-])CCc1nonc12` (centres undefined), the normalized B-score (activity score, 25-100; higher = stronger inhibition) entry was “inactive”.
On to `Cc1ccc(C(=O)NNC(=O)C(C)Oc2ccc3ccccc3c2)o1` (centres undefined), for which the normalized B-score (activity score, 25-100; higher = stronger inhibition) result is “inactive”.
`O=C(NCCc1ccccc1)c1ccc2c(c1)N(Cc1ccccc1)CCS2`: the normalized B-score (activity score, 25-100; higher = stronger inhibition) result was “inactive”.
As for `COc1cccc(OC)c1C(=O)Nc1sc2c(c1C(N)=O)CCCC2`, the entry is “inactive”.
For `O=C(CSc1nnc(-c2cccnc2)n1Cc1ccco1)c1ccc(Cl)c(Cl)c1` the value was “inactive”; for `Oc1cc2c(cc1O)CN(C(=S)NCCc1ccc(Cl)cc1)CCC2`, 25 (active).
Take `CCOC(=O)CSc1nccc(N(C)C)c1C#N`: the normalized B-score (activity score, 25-100; higher = stronger inhibition) entry is “inactive”.
With `Cc1nc(C)c(-c2csc(NCCc3ccccc3)n2)s1`, the normalized B-score (activity score, 25-100; higher = stronger inhibition) was 100 (active).
On to `O=C(Nc1nc2ccccc2s1)c1ccc2c(c1)OCO2`, for which the normalized B-score (activity score, 25-100; higher = stronger inhibition) entry was “inactive”.
For the compound `CCOC(=O)c1cc(NC(=O)c2cccnc2)ccn1`, the normalized B-score (activity score, 25-100; higher = stronger inhibition) entry is “inactive”.
`O=C(O)c1ccc(-n2nc(-c3ccccc3)c3ccccc3c2=O)cc1`: the normalized B-score (activity score, 25-100; higher = stronger inhibition) result is “inactive”.
As for `CCC(C)(C(=O)Nc1ccccc1C)N(C(=O)CNC(C)=O)c1ccc(C)cc1` (centres undefined), the normalized B-score (activity score, 25-100; higher = stronger inhibition) result was “inactive”.
Regarding `CS(=O)(=O)N(CC(=O)N1CCN(c2cccc(Cl)c2)CC1)c1ccccc1`, the normalized B-score (activity score, 25-100; higher = stronger inhibition) result was “inactive”.
For `COc1ccc(S(=O)(=O)N2CCN(C(=S)NCC3CCCO3)CC2)cc1OC` (centres undefined), the normalized B-score (activity score, 25-100; higher = stronger inhibition) result is “inactive”.
For `Cc1ccccc1-n1nnnc1SCCCC(=O)c1ccc(F)cc1`, the normalized B-score (activity score, 25-100; higher = stronger inhibition) was 100 (active).
`CSCCC(NS(=O)(=O)c1ccc(C)cc1)C(=O)N1CCCC1` (centres undefined): the normalized B-score (activity score, 25-100; higher = stronger inhibition) result is “inactive”.
For `Cc1ccnc(NC(=O)C2CCN(S(=O)(=O)c3c(C)c(C)cc(C)c3C)CC2)c1` the value was “inactive”; for `NS(=O)(=O)c1ccc(CCNC(=O)c2ccc(Cl)cc2[N+](=O)[O-])cc1`, “inactive”.
For `Cc1cccc(N=C2SC(C)CN2C(=O)CN2C(=O)NC3(CCCC3)C2=O)c1` (centres undefined) the value was “inactive”; for `CC(Cc1cccs1)NC(=O)c1cccc(Cl)c1` (centres undefined), “inactive”.
For `Cc1noc(C)c1COC(=O)c1cc2ccccc2cc1O`, the normalized B-score (activity score, 25-100; higher = stronger inhibition) is 25 (active).
Regarding `O=C(N/N=C1\CCSC1)c1cc(Cl)ccc1O`, the normalized B-score (activity score, 25-100; higher = stronger inhibition) entry was “inactive”.
In the case of `CCN(CC)S(=O)(=O)c1ccc(NC(=O)c2cnc(C)cn2)cc1`, the normalized B-score (activity score, 25-100; higher = stronger inhibition) result is “inactive”.
Turning to `Cc1nc(SC(C)C)[nH]c(=O)c1Cc1ccccc1`, the normalized B-score (activity score, 25-100; higher = stronger inhibition) result was “inactive”.
For `S=C(NCCCc1ccccc1)Nc1ccc(Br)cc1` the value was 100 (active).
In the case of `Cc1ccc(C(=O)CSc2ccccc2C(=O)O)cc1`, the normalized B-score (activity score, 25-100; higher = stronger inhibition) entry is “inactive”.
For `Cc1nc(SCC(=O)N2CCc3ccccc3C2)c2c(C)c(C)sc2n1` the value was 100 (active).
As to `CCOc1ccc(NC(=O)CCCCCN2C(=O)[C@@H]3Cc4ccccc4CN3C2=O)cc1`, the normalized B-score (activity score, 25-100; higher = stronger inhibition) entry is “inactive”.
As to `O=C(Nc1ccc(NC(=O)c2ccccc2F)cc1)c1ccccc1F`, the normalized B-score (activity score, 25-100; higher = stronger inhibition) entry is “inactive”.
On to `COc1ccc(S(=O)(=O)NCCc2c[nH]c3ccccc23)cc1OC`, for which the normalized B-score (activity score, 25-100; higher = stronger inhibition) result was “inactive”.
In the case of `Cn1c(=O)cc(OCCCC(=O)N2CCN(Cc3ccc4c(c3)OCO4)CC2)c2ccccc21`, the normalized B-score (activity score, 25-100; higher = stronger inhibition) entry was “inactive”.
